Only a selection was taken, and hits are over-represented in it overall.
IMPase Li inh: cell-permeable IMPase inhibitors with lithium potentiation | CHO-M1 cells, IP1 TR-FRET (IP-One), carbachol + lithium | 0.35% of 210,000 active | Potency, µM (top dose mostly 59.4 µM), inactives show at the highest dose activity, negative = IMPase inhibition, usual class: inhibitors; active means well fitted inhibition curve with a large enough effect; inconclusive means small, poorly fitted or top-dose-only effect; inactive means no such curve, though single readings can be large or run the other way;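 further: IP1 builds up when IMPase is blocked and the TR-FRET signal falls; potency means the concentration at half of the fitted maximal effect; plate controls were basal vehicle for no effect and high inhibitor control for full effect; nearly all actives have a fitted effect of over 50% in size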
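Readout is a homogeneous TR-FRET IP1 immunoassay (Ex 320, Em 665 and 620), where raised cytosolic IP1 lowers signal. Cells were CHO-M1 treated 30 min at 37C with test compounds plus a little lithium; AC50 values came from Hill-equation fitting.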
LMNA splice mod: modulators of lamin A splicing; HeLa LMNA splicing GFP/RFP minigene ratio, 48 h; Potency, µM (series often up to 46.1 µM), inactives show at the top dose ratio change, negative = inhibition, hits mostly inhibitors; 0.01% of 200,000 active; active means well fitted inhibition curve with a large enough effect in the signal ratio, with a control signal flat, not every such curve was filed as active; inconclusive means small, poorly fitted or top-dose-only effect, or effect the other way, or a change in a side signal; the % refers to the signal ratio; further: potency means the concentration at half of the fitted maximal effect
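Read-out is the ratio of GFP to DsRed2 object intensity, acquired by 488 nm laser-scanning cytometry on HeLa lamin A-EGFP minigene reporter cells. Compound incubation 48 hrs at 37 °C in Opti-MEM with 2% FBS; DMSO 0.5% final.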
IMPase inh: membrane-permeable compound that blocks inositol monophosphatase. CHO-M1 cells, IP1 accumulation, HTRF TR-FRET ratio. inhibition (IP1 accumulation), % at 46.1 µM. 120,000 tested, under 10 active. AID 901; active means well fitted curve in the direction sought with a large enough effect in the signal ratio, not every such curve was filed as active; inconclusive means small, poorly fitted or top-dose-only effect, or a change in a side signal; inactive means no such curve, though single readings can be large or run the other way; the % refers to the signal ratio;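 further: cells stimulated with carbachol in lithium chloride buffer; plate controls were DMSO basal wells for no effect and reference inhibitor wells for full effect; higher means more IMPase inhibition seen as more IP1 and lower FRET ratio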
Target sequence (P97697 whole entry, looked up): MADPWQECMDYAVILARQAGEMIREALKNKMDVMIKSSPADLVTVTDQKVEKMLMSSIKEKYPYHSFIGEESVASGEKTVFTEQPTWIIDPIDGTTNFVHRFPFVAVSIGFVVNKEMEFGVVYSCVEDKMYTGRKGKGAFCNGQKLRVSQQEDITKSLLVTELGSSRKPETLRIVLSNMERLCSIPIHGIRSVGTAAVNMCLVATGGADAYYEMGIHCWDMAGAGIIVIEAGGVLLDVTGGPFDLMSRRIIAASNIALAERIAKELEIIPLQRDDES
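Cellular IMPase inhibition is scored as a rise in cytosolic IP1, detected by competitive TR-FRET between d2-labelled IP1 and a europium anti-IP1 antibody. M1-expressing CHO cells were stimulated with carbachol for 30 min at 37C, with lithium (50 mM LiCl) present in the buffer.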
Starred values were filed as active, the others as inactive; ? = inconclusive; nt = no result shown; [ ] = another dose, or the depositor's remark. Unless noted, on the % scale 0 is the no-effect control and ±100 the full control effect.

SMILES | IMPase Li inh | LMNA splice mod | IMPase inh
COc1ccc(Oc2nccc(-c3ccc(F)cc3)c2C#N)cc1 | 28µM* | 2% | ?
Cc1noc(C)c1-c1cncnc1NCCN1CCOCC1 | 4% | 8% | nt
Cc1ccccc1-c1cncnc1NCc1cccs1 | 4% | -2% | nt
O=c1cc(-c2ccccc2O)oc2c1ccc1ccccc12 | 8% | nt | -4
COCCn1c(=O)c(-c2cccs2)nc2cnc(N3CCOCC3)nc21 | 11µM* | 0% | nt
S=c1[nH]ncn2c1cc1oc3ccccc3c12 | 1.1µM* | nt | nt
O=C(C1=C(O)C(=O)N(CCCN2CCOCC2)C1c1ccncc1)c1cc2ccccc2o1 (stereo not drawn) | -18% | -11% | -25
CC(Sc1cccc2cccc(C(=O)O)c12)C(=O)O (stereo not drawn) | -2%[38.3 µM] | 3% | -14
COc1ccc2oc(-c3ccccc3)c(C(N)=O)c2c1 | 11µM* | ? | 3
Cc1noc(C)c1-c1ccc2ncnc(NCCN3CCOCC3)c2c1 | 4% | 10µM* | nt
O=C(O)c1ccccc1Sc1ncnc2sc3c(c12)CCC3 | 8.9µM* | -29%[46 µM] | nt
C1CCCNCC1 | 8% | nt | nt
C=CCOc1ccc(C2C(C(=O)c3ccco3)=C(O)C(=O)N2Cc2cccnc2)cc1 (stereo not drawn) | ? | 13% | 1
O=C(Nc1nc(-c2cccs2)c(C(=O)C(F)(F)F)s1)c1ccccc1 | -11% | ? | nt
COc1ccc(C(O)C2=CCCC2=O)cc1 (stereo not drawn) | 2% | nt | nt
N#Cc1c(N)nc(SCC(=O)NC2CCCCC2)c(C#N)c1-c1ccc(Cl)cc1 | 16µM* | -1% | -5
COc1ccc(CNC(=O)c2ccc(N3CCCC3)c(NC(=O)NCc3ccc(F)cc3)c2)cc1 | nt | -3%[46 µM] | nt
COCCn1c(=O)[nH]c2cc(C(=O)NCCCN3CCN(c4ccc(F)cc4)CC3)ccc2c1=O | 3%[38.3 µM] | 9%[0.0737 µM] | 5
Brc1ccc(-c2nn3c(-c4ccco4)nnc3s2)o1 | 11µM* | ? | ?
CN(C)CCCN1C(=O)C(O)=C(C(=O)c2cc3ccccc3o2)C1c1ccccc1 (stereo not drawn) | 10µM* | 9% | ?
Cc1c(C(=O)Nc2ccncc2)sc2nc(-c3ccc(F)cc3)cn12 | -101%[38.3 µM] | 5% | ?
Cc1nc(NCc2ccccc2)c2nc(-c3ccccc3)n(CCN(C)C)c2n1 | 3% | nt | nt
O=C(O)C(Cc1ccccc1)Cc1ccccc1 | -3% | nt | nt
CC(=O)Nc1ccc(-c2cc(-c3ccccc3)nc(-c3ccccc3)n2)cc1 | 8.9µM* | -13% | nt
O=C1OC(=O)c2cc([N+](=O)[O-])ccc21 | -13% | nt | nt
SMILES | IMPase Li inh | LMNA splice mod | IMPase inh
CC(=O)Nc1ccc(-c2cc(-c3ccc(NC(C)=O)cc3)nc(-c3ccccc3)n2)cc1 | 32µM* | 5% | 3
NC(=S)c1cc2cc(Br)ccc2oc1=O | -2% | nt | nt
O=C(Nc1nnc(-c2ccccc2SCc2ccccc2)s1)Nc1ccccc1F | -2%[38.3 µM] | 4% | ?
c1ccc(-c2cc(-c3ccc(N4CCOCC4)cc3)nc3ccccc23)cc1 | -9% | -22% | nt
Cc1c(Cl)c(-c2n[nH]c(=S)n2-c2ccc(F)cc2)nn1C | 11µM* | -1% | ?
O=C(CSc1ncnc2sc3c(c12)CCCC3)c1ccccc1 | 9% | 4% | 12
CCC/C=C(\CCC)C(NP(=O)(c1ccccc1)c1ccccc1)c1ccc(C(F)(F)F)cc1 (stereo not drawn) | 15% | nt | nt
O=C1CCC=C1C(O)c1ccc2c(c1)OCO2 (stereo not drawn) | 14% | nt | nt
CCC(=O)Nc1ccc(-c2cc(-c3ccccc3)nc(-c3ccc(NC(=O)CC)cc3)n2)cc1 | 10µM* | 9% | ?
CCC[C@@H]1C[C@@]1(CCC)C(NP(=O)(c1ccccc1)c1ccccc1)c1ccc(Cl)cc1 (stereo partly drawn) | 15% | nt | nt
Cc1ccc(C(=O)Nc2nc(C)c(C(=O)Nc3ccc4c(c3)CCC4)s2)cc1 | -4% | ? | 9
Cc1ccc(-c2csc(NC(=O)CN3C(=O)CCC3=O)n2)cc1 | 5% | nt | nt
Cc1cccc(NS(=O)(=O)c2ccc3[nH]c(=O)ccc3c2)c1C | nt | 4%[46 µM] | nt
Cc1ccc(S(=O)(=O)c2cc3cc(Br)ccc3oc2=O)cc1 | 1% | ? | ?
O=C(Nc1nc(-c2cccs2)c(C(=O)C(F)(F)F)s1)c1ccco1 | 10µM* | ? | nt
CC(C)c1ccc(S(=O)(=O)c2cc3cc(Br)ccc3oc2=O)cc1 | 14µM* | ? | 5
Cc1nc(NC(=O)c2ccc(F)cc2)sc1C(=O)Nc1ccc2c(c1)CCC2 | 22µM* | 3% | -4
Cc1cc(OCC(=O)Nc2cc(-c3nn4c(C)nnc4s3)ccc2C)ccc1Cl | 28µM* | 7% | 1
CC(=O)Nc1ccc2nc(-c3ccccc3)cn2c1 | 1% | 3% | nt
c1ccc(-n2ncc3c(NCCN4CCOCC4)ncnc32)cc1 | -2%[38.3 µM] | -1% | -6
COc1cccc([C@@H]2Oc3ccc(Br)cc3C(=O)[C@H]2OC(=O)N[C@H]2CCCc3ccccc32)c1 | 8% | nt | nt
COCCNc1cc(-c2ccccc2C)ncn1 | -1% | -5% | nt
COc1cc2oc(=O)cc(C)c2c(OC)c1OC | -2% | -1% | nt
O=C(CSc1nc2c(c(C(F)(F)F)n1)CCc1ccccc1-2)NCc1ccccc1 | 10µM* | -4% | -20
CCCOc1ccc(/C(O)=C2\C(=O)C(=O)N(CCCN(C)C)C23C(=O)N(C)c2ccccc23)cc1 (stereo not drawn) | nt | 4% | -6
SMILES | IMPase Li inh | LMNA splice mod | IMPase inh
COc1cc(O)c2c(O)c3c(c4c2c1[C@@]1(C4)C(C)=CCCC1(C)C)[C@H](O)[C@@]1(O)CC(=O)C(C(N)=O)=C(O)[C@]1(O)C3=O | -3% | nt | nt
COc1ccc(C2C(C(=O)c3ccco3)=C(O)C(=O)N2Cc2cccnc2)cc1OC (stereo not drawn) | -18%[38.3 µM] | 5% | 2
Cc1nn2c(C)c(C(=O)NCC(C)c3ccccc3)cnc2c1-c1ccccc1 (stereo not drawn) | nt | -6%[46 µM] | nt
O=c1cc(N2CCOCC2)oc2c(-c3ccccc3)cccc12 | 21% | 16µM* | -2
COc1ccc(C(=O)Nc2nc3ccc(S(C)(=O)=O)cc3s2)cc1 | ? | 7% | ?
COc1ccc(CN(C(=O)c2ccccc2F)C2CCS(=O)(=O)C2)cc1 (stereo not drawn) | nt | nt | 10
Cn1cc(Cl)c(-c2n[nH]c(=S)n2-c2ccc(F)cc2)n1 | ? | 6% | nt
CCN(CC)CCCn1c(=S)[nH]c2ccccc2c1=O | 34%[38.3 µM] | 0% | 3
Cc1ccc(C)c(-n2c3nc(=O)[nH]c(=O)c-3cc3cc([N+](=O)[O-])ccc32)c1 | 20% | 11µM* | nt
Brc1ccc(-c2nn3c(-c4ccncc4)nnc3s2)o1 | nt | 1% | -1
